HT1080 IDH1KD tx: qHTS for induction of synthetic lethality in tumor cells producing 2HG: qHTS for the HT-1080-IDH1KD cell line; Potency, µM (series often up to 46.1 µM), inactives show at the top dose activity, negative = toxicity, most hits filed as cytotoxic; 2% of 360,000 active; HT-1080 IDH1 knockdown viability, ATP luminescence, 48 h;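 note: 0% = DMSO wells and -100% = cell-free medium wells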
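Viability of IDH1-knockdown HT-1080 fibrosarcoma cells was assessed by CellTiter-Glo after 48 h at 37 °C with titrated compound; concentration-effect curves were classified by fit quality and response size.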
KB-V1 cytotox: qHTS assay for MDR1-selective chemotherapeutics: Primary screen using the drug-selected MDR subline cells KB-V1; KB-V1 MDR cells viability, CellTiter-Glo, 72 h; Potency, µM (doses to about 46.1 µM), most hits filed as cytotoxic; 3.4% of 400,000 active; note: % is set by controls: 0 for no effect and ±100 for the full control effect; nearly all actives have a fitted effect of over 60% in size
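Potencies derive from concentration-effect curves fitted to normalized luminescence (CellTiter-Glo) of KB-V1 cells treated for 72 h at 37 degrees C in phenol-red-free DMEM containing 10% FBS.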
HT1080-NT tox: qHTS for induction of synthetic lethality in tumor cells producing 2HG: qHTS for the HT-1080-NT fibrosarcoma cell line; HT-1080-NT fibrosarcoma viability, CellTiter-Glo ATP luminescence, 48 h; Potency, µM (top dose mostly 46.1 µM), without a hit: at the highest dose activity, negative = less viability, most hits filed as cytotoxic; 1.6% of 360,000 active; AID 686970, 2013;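 note: NT is the 2HG producing partner of a matched IDH1 knockdown line; 0% = DMSO-treated cells and -100% = media-only wells without cells; nearly all actives have a fitted effect of over 55% in size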
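Compounds were tested in concentration-response format on HT-1080-NT cells for 48 hours at 37 degrees C. Cell viability came from CellTiter-Glo luminescence; curves were classified by r2, response magnitude and activity.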
KB-3-1 tox: qHTS assay for MDR1-selective chemotherapeutics: Primary screen using the parental adenocarcinoma cell KB-3-1 | KB-3-1 viability, CellTiter-Glo ATP luminescence, 72 h | 1.4% of 400,000 active | Potency, µM (titrated, usually from 46.1 µM), usual class: cytotoxic; note: % is set by controls: 0 for no effect and ±100 for the full control effect; nearly all actives have a fitted effect of over 60% in size
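Cytotoxicity in the drug-sensitive parental line KB-3-1 was scored as loss of CellTiter-Glo luminescence following 72 h incubation with compound. Values come from curve fitting of normalized concentration-response data.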
MCF10A rereplic: A quantitative high throughput screen for small molecules that induce DNA re-replication in MCF 10a normal breast cells; Potency, µM (titrated, usually from 46.1 µM), for inactives: at the highest dose activity, positive = re-replication, actives largely listed as activators; AID 624296, 2012; MCF 10A DNA re-replication, Hoechst nuclear intensity, 48 h; 2.9% of 350,000 active; note: % of control where 0% means no effect; nearly all actives have a fitted effect of over 50% in size
SW480 rerep: A quantitative high throughput screen for small molecules that induce DNA re-replication in SW480 colon adenocarcinoma cells | SW480 DNA re-replication, Hoechst DNA content imaging, 48 h | Potency, µM (titrated, usually from 46.1 µM), for the others: at the highest dose re-replication activation, hits mostly activators | 1.8% of 340,000 active | AID 624297, 2012; note: % of control where 0% means no effect; nearly all actives have a fitted effect of over 55% in size
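SW480 cells exposed to compounds for 48 hr at 37 C, 5% CO2, then Hoechst-stained 40 min. Nuclear DNA content imaged by fluorescence scanning (405 nm excitation, 500-530 nm emission); re-replication scored as increased high-intensity nuclei.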
* = called active by the depositor; [ ] = another dose, or the depositor's remark. This is a sample that favours compounds with a hit; in the whole collection about 7.9% have one here. Calls come from the whole dose curve; as a rule, active = well fitted curve in the direction sought with a large enough effect; inconclusive = small, poorly fitted or top-dose-only effect, or another doubt; inactive = no such curve, though single readings can be large; an effect the other way counts as inactive or inconclusive. Potency is the fitted concentration of half-maximal effect.

For O=C(NNC(=O)c1ccc(SCC2CCCO2)c([N+](=O)[O-])c1)c1ccc(Cl)c([N+](=O)[O-])c1 (stereo unspecified) the results were HT1080 IDH1KD tx inconclusive, KB-V1 cytotox inactive, HT1080-NT tox inconclusive, KB-3-1 tox inactive, MCF10A rereplic inconclusive and SW480 rerep 6.9%.
`CCCn1nc(C(=O)Nc2ccc3c(c2)OCCO3)c2ccccc2c1=O` gave HT1080 IDH1KD tx -2.8%, KB-V1 cytotox 16.4µM*, HT1080-NT tox -8.0%, KB-3-1 tox inactive, MCF10A rereplic 3.9% and SW480 rerep -2.4%.
O=C(c1ccccc1)C(CCc1ccccn1)CCc1ccccn1 was read as HT1080 IDH1KD tx -2.6%, KB-V1 cytotox inactive, HT1080-NT tox -2.2%, KB-3-1 tox inactive, MCF10A rereplic 5.6% and SW480 rerep 2.2%.
Screening COc1ccc(NC(=S)N(C)CC2COc3ccccc3O2)cc1 (stereo unspecified) returned HT1080 IDH1KD tx 5.4%, KB-V1 cytotox inconclusive, HT1080-NT tox 5.9%, KB-3-1 tox inactive, MCF10A rereplic 0.651µM* and SW480 rerep -20.1%.
`CN(C(=O)CSc1nnc(-c2ccc(Cl)cc2)n1CC1CCCO1)C1CCS(=O)(=O)C1` (stereo unspecified) gave HT1080 IDH1KD tx 16.9%, KB-V1 cytotox inactive, HT1080-NT tox 8.7%, KB-3-1 tox inactive, MCF10A rereplic 1.0% and SW480 rerep -6.5%.
For COc1ccc(-c2c(-c3ccsc3)oc(=O)c3cc(OC)c(OC)cc23)cc1 the results were HT1080 IDH1KD tx 9.1%, KB-V1 cytotox inactive, HT1080-NT tox 12.8%, KB-3-1 tox inactive, MCF10A rereplic 0.8% and SW480 rerep -8.2%.
`O=S(=O)(Nc1cccc(C(F)(F)F)c1)c1ccc(-c2cnc(C3CC3)o2)cc1` gave KB-V1 cytotox 8.2µM* and KB-3-1 tox 10.3µM*.
O=C(NNC(=O)c1ccc(Br)s1)c1csc(N2CCOCC2)n1 was read as HT1080 IDH1KD tx 0.8%, KB-V1 cytotox inactive, HT1080-NT tox -4.0%, KB-3-1 tox inactive, MCF10A rereplic 13.1% and SW480 rerep -1.8%.
CCOC(=O)c1sc(Nc2nc(C)cc(OC)n2)nc1C was read as HT1080 IDH1KD tx 6.1%, KB-V1 cytotox inactive, HT1080-NT tox 15.6%, KB-3-1 tox inactive, MCF10A rereplic 10.4% and SW480 rerep -6.1%.
`COc1ccc2c(c1)C(CC(C)=O)N(c1ccc(-c3cccs3)cc1)C(c1ccsc1)=C2` (stereo unspecified) gave HT1080 IDH1KD tx -14.7%, KB-V1 cytotox inactive, HT1080-NT tox -14.3% and KB-3-1 tox 10.3µM*.
Cc1ccc(S(=O)(=O)N2CCCCC2CCNC(=O)C(=O)NCc2cccnc2)cc1 (stereo unspecified) was read as HT1080 IDH1KD tx inconclusive, KB-V1 cytotox inconclusive, HT1080-NT tox inconclusive, KB-3-1 tox 8.2µM*, MCF10A rereplic inconclusive and SW480 rerep 16.4µM*.
Screening N/C(Cc1ccc(Cl)cc1)=N\OC(=O)c1ccccc1 returned HT1080 IDH1KD tx inconclusive, KB-V1 cytotox inactive, HT1080-NT tox inconclusive, KB-3-1 tox inactive, MCF10A rereplic 3.5% and SW480 rerep -0.8%.
Screening Brc1ccc(OCc2ccccc2)c(CNCc2ccncc2)c1 returned HT1080 IDH1KD tx inconclusive, KB-V1 cytotox 16.4µM*, HT1080-NT tox inconclusive, KB-3-1 tox inconclusive, MCF10A rereplic inconclusive and SW480 rerep inconclusive.
Screening Cc1cc(C)cc(NC(=O)N2CCNC(=O)C2CC(=O)Nc2cc(Cl)ccc2Cl)c1 (stereo unspecified) returned HT1080 IDH1KD tx 5.5%, KB-V1 cytotox inactive, HT1080-NT tox -2.4%, KB-3-1 tox inactive, MCF10A rereplic -0.3% and SW480 rerep 1.5%.
Screening CCOC(=O)C(=NO)C1=CSC2=NNC(C)(C)N12 returned HT1080 IDH1KD tx -17.1%, KB-V1 cytotox inconclusive, HT1080-NT tox -7.6% and KB-3-1 tox inactive.
Screening Cc1ccc(S(=O)(=O)CCC(=O)Nc2nnc(-c3cccs3)o2)cc1 returned HT1080 IDH1KD tx -4.5%, KB-V1 cytotox inactive, HT1080-NT tox -0.5%, KB-3-1 tox inactive, MCF10A rereplic inconclusive and SW480 rerep inconclusive.
CCCCSc1nnc(CNC(=O)C23CC4CC(CC(C4)C2)C3)n1Cc1ccccc1 was read as HT1080 IDH1KD tx -3.1%, KB-V1 cytotox 2.59µM*, HT1080-NT tox -7.7%, KB-3-1 tox inconclusive, MCF10A rereplic inconclusive and SW480 rerep 13.0%.
Screening CC(C)(C)C(C(=O)NCc1ccccc1)N1CCN(CCN2CCOCC2)CC1 (stereo unspecified) returned HT1080 IDH1KD tx -4.4%, KB-V1 cytotox inconclusive, HT1080-NT tox -18.9% and KB-3-1 tox inactive.
`O=C(c1ccccc1)n1nc(-c2ccccc2)nc1NCc1ccc(F)cc1` gave KB-V1 cytotox inactive and KB-3-1 tox inactive.
`COc1cccc(C(C(=O)NC2CCCCC2)N(C(=O)c2csnn2)C2CC2)c1` (stereo unspecified) gave HT1080 IDH1KD tx 5.5%, KB-V1 cytotox inactive, HT1080-NT tox 9.5%, KB-3-1 tox inactive, MCF10A rereplic -16.3% and SW480 rerep -11.9%.
COc1ccc(Nc2cc(C)nc3ccc(OC)cc23)cc1 was read as HT1080 IDH1KD tx inconclusive, KB-V1 cytotox inconclusive, HT1080-NT tox inconclusive, KB-3-1 tox inactive, MCF10A rereplic 22.8% and SW480 rerep 17.5%.
For O=C1N[C@@H](c2ccccc2)COC(=O)[C@@H](Cc2ccc(F)cc2)C/C=C\C[C@H]1CC(=O)N(CCO)Cc1ccccc1 the results were HT1080 IDH1KD tx inconclusive, KB-V1 cytotox inconclusive, HT1080-NT tox inconclusive, KB-3-1 tox 20.6µM*, MCF10A rereplic inconclusive and SW480 rerep inconclusive.
For CCCc1c(C(=O)N/N=C(\C)c2ccccn2)nnn1-c1nonc1N the results were HT1080 IDH1KD tx inconclusive, KB-V1 cytotox inconclusive, HT1080-NT tox inconclusive and KB-3-1 tox 5.8µM*.

From PubChem
